High-throughput results deposited in PubChem BioAssay by National Center for Advancing Translational Sciences (NCATS).
TDP1 block: TDP1 (human) enzyme inhibition | Q9NUW8 | recombinant TDP1, AlphaScreen DNA substrate cleavage | Potency, µM (highest dose often 130 µM), inactives show top-dose activity change, negative = inhibition, usual class: inhibitors | actives 0.28% (n = 350,000) | AID 485290; also: % is scaled to controls: 0 for no effect and ±100 for the full control effect; nearly all actives have a fitted effect of over 40% in size
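Signal: AlphaScreen proximity between streptavidin donor and anti-FITC acceptor beads on intact substrate. Reaction: Tdp1 1 nM, substrate 15 nM final, 5 min RT after 15 min compound preincubation.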
ClpP mod: qHTS Assay for Activators of ClpP; AID 651965, 2013; purified B. subtilis ClpP, FRET peptide cleavage, 20 min; actives 1.9% (n = 340,000); Potency, µM (series often up to 57.5 µM), inactives show at the top dose activity change, negative = active; active = well fitted falling curve with a large enough effect; inconclusive = small, poorly fitted or top-dose-only effect; inactive = no such curve, though single readings can be large or run the other way; also: the source files actives as falling curves though it sought activators and does not explain the sign; nearly all actives have a fitted effect of over 65% in size
Target sequence (P80244 whole entry, looked up): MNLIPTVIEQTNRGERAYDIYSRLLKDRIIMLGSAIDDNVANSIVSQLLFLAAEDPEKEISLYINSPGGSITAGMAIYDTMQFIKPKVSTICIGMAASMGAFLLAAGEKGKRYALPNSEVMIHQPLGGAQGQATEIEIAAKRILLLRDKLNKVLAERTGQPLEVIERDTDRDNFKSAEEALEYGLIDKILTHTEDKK
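ClpP 10 microg/mL final, pH 8 Tris/KCl buffer with BSA, glycerol, Tween-20; compound pinned in; FRET-FV substrate; RT 20 min; Ex320/Em430; ΔFRET vs ADEP 5.8 microM, DMSO, no enzyme.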
TDP1 cell noCPT: qHTS for Inhibitors of human tyrosyl-DNA phosphodiesterase 1 (TDP1): qHTS in cells in absence of CPT; DT40 Tdp1-/- hTDP1 cells, no CPT, ATP luminescence, 48 h; Potency, µM (doses to about 46.2 µM), for the others: at the highest dose activity change, negative = growth inhibition, usual class: inhibitors; actives 15% (n = 420,000); AID 686978, 2013; also: % is scaled to controls: 0 for no effect and ±100 for the full control effect; nearly all actives have a fitted effect of over 55% in size
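Seeded 400 DT40-hTDP1 cells/well (vehicle DMSO, no 20 nM CPT); pinned compounds; ≥48 hr at 37 °C; CellTiter-Glo luminescence as viability measure.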
TDP1 cell CPT: growth inhibition of DT40 Tdp1-/-;hTDP1 cells with camptothecin (screen for TDP1 inhibitors). actives 12% (n = 420,000). chicken DT40 Tdp1-/-;hTDP1 cells + 20 nM CPT, ATP luminescence, 48 h. AID 686979. Potency, µM (titrated, usually from 46.2 µM), without a hit: top-dose activity change, negative = growth inhibition, most hits filed as inhibitors; also: % is scaled to controls: 0 for no effect and ±100 for the full control effect; nearly all actives have a fitted effect of over 55% in size
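Chicken DT40 Tdp1-/- cells complemented with human TDP1, 400 cells/well, exposed to compounds plus 20 nM camptothecin for at least 48 h at 37 C; viability read as ATP content by CellTiter-Glo luminescence.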
Numbers without * were called inactive; u = inconclusive; x = not tested or not shown; [ ] = another dose, or the depositor's remark. The list is not random: actives were taken first. Their share in the collection is about 17%. Unless noted, calls follow the shape of the dose curve; as a rule, active = well fitted curve in the direction sought with a large enough effect; inconclusive = small, poorly fitted or top-dose-only effect, or another doubt; inactive = no such curve, though single readings can be large; an effect the other way counts as inactive or inconclusive. Potency is read from the fitted curve at half-maximal effect.

SMILES | TDP1 block | ClpP mod | TDP1 cell noCPT | TDP1 cell CPT
COc1cc(/C=C/C(=O)OCC(=O)N2c3ccccc3NC(=O)C2(C)C)cc(OC)c1OC | 0% | -15% | 10µM* | 18µM*
CS(=O)(=O)c1ccc(Sc2nc3ccccc3s2)c([N+](=O)[O-])c1 | 3% | -2% | 13µM* | 10µM*
CCCCn1nnnc1C(c1ccccc1)N1CCN(c2ncc(C(F)(F)F)cc2Cl)CC1 (stereo not given) | x | 2% | 18µM* | u
O=c1[nH]c2cc3c(cc2cc1C(c1nnnn1C1CCCC1)N1CCSCC1)OCCO3 (stereo not given) | 7% | u | 18µM* | 23µM*
Cc1ccc(Cn2c(C)c(C(=O)NCc3ccc4c(c3)OCO4)sc2=O)cc1 | x | 0% | -29% | u
COc1cc2ncnc(NCc3ccc(C)cc3)c2cc1OC | 8% | -16% | 23µM* | u
CC(C)(C)OC(=O)NCCCCCc1nnc(SCc2ccc(F)cc2)o1 | 0% | x | 23µM* | u
CC1(C(=O)Nc2ccccc2)CCN1C(=O)C1(c2ccc(Cl)cc2)CC1 (stereo not given) | x | 3% | 3.7µM* | u
Cc1cccc(C)c1NC(=O)C(=O)NCC(c1cccnc1)N1CCc2ccccc21 (stereo not given) | 0% | -3% | 13µM* | 15µM*
O=C1CCc2cc(S(=O)(=O)Nc3cccnc3)ccc2N1 | 2% | x | x | x
CCn1c(COc2ccccc2)nnc1SCC(=O)Nc1ccc(N2CCOCC2)cc1 | x | x | -18% | -3%
CC1CN(C(=O)N2CCC(C(=O)N3CCN(c4ccccc4)CC3)CC2)c2cc(Cl)ccc2O1 (stereo not given) | 6% | -1% | 13µM* | 13µM*
CC1CC2=C(NC(=S)NC2c2cccc(F)c2)/C(=C/c2cccc(F)c2)C1 (stereo not given) | 8% | x | 16µM* | u
O=C(Nc1ncccc1O)c1ccc(Cl)c(S(=O)(=O)N2CCCC2)c1 | x | -2% | -12% | -2%
FC(F)(F)C(Oc1nc(Nc2ccc(Cl)cc2)nc(N2CCOCC2)n1)C(F)(F)F | 0% | u | 21µM* | u
O=C(CCNc1ccc(F)cc1)c1cc2ccccc2o1 | 8% | x | 16µM* | 8.2µM*
CCC(=O)N1CCc2cc(S(=O)(=O)NCCC(=O)Nc3ccc(OC)cc3)ccc21 | 2% | -1% | -14% | -2%
COC(=O)C/C=C\[C@@H](C)[C@H]1C=C[C@H](O)[C@@H](CO)O1 | 3%[21 µM] | x | x | x
CCCCC(=O)NC(=S)Nc1cccc(NC(=O)CC)c1 | -2% | -1% | -21% | -17%
N#C/C(=C\c1ccncc1)c1nc2ccccc2[nH]1 | 8% | x | u | u
CCN(CC(=O)NCc1ccc(Cl)cc1)C(=O)C1CCN(S(=O)(=O)c2ccc(OC)c(OC)c2)CC1 | -2% | -3% | -25% | -7%
CC1(C)CC(NC(=O)C2CCN(S(=O)(=O)c3ccccc3C(F)(F)F)CC2)CC(C)(C)N1 | 5% | 1% | -11% | 0%
O=C(Nc1ccc2c(c1)OCCO2)C(c1ccncc1)n1c(=O)c(-c2cc3ccccc3[nH]2)nc2ccccc21 (stereo not given) | x | -23% | u | u
CN(C)CCCN(C(=O)CCc1ccccc1)c1nc2ccc(Br)cc2s1 | 6% | x | 23µM* | u
Cc1ccc(C)c(NC(=S)Nc2cccnc2)c1 | 1% | 25µM* | 5% | 33%
Cc1cccc(CN2CCN(CC(=O)Nc3c(C)cccc3C)S2(=O)=O)c1 | -6% | -1% | 16µM* | u
CC1=Nc2cccc3cccc(c23)N1 | 10% | 1% | 23µM* | u
